Screening data deposited in PubChem BioAssay by several laboratories.
PABP polyA inh: PABP-poly(A) binding inhibition; PABP-poly(A) RNA binding, fluorescence polarization; inhibition, % at 35 µM; 1% of 290,000 active;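 further: calls also rest on retests at 20 µM and on dose response follow-up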
Target sequence (P11940 whole entry, looked up): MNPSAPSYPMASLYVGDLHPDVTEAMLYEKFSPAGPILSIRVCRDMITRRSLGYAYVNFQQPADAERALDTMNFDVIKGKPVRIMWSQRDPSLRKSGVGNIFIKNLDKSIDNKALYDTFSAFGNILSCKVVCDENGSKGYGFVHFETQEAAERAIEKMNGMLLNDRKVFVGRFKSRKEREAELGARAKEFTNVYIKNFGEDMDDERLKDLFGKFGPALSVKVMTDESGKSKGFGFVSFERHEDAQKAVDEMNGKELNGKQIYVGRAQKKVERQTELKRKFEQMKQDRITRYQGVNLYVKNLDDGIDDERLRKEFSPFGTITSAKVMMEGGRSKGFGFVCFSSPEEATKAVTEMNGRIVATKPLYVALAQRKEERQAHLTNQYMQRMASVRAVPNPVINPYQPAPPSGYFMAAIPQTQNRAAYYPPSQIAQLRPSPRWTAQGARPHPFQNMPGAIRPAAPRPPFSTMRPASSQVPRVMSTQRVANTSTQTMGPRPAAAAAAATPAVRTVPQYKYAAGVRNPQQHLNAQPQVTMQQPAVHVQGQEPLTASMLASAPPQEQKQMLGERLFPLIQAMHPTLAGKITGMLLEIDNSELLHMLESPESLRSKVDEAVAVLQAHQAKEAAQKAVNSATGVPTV
PERK inh: human PERK inhibition, primary cell-based screen; inhibition, % at 5.6 µM; CHO PERK-DD fusion, SEAP luminescence translation reporter; 0.17% of 220,000 active;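 active means inhibition above the mean inhibition of all tested compounds plus 3 SD, set separately per screening campaign, cut at about 2.9% in these data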;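 further: PERK kinase domain activated by AP20187 dimerizer at 100 nM; 0% = DMSO with dimerizer and 100% = rapamycin at 8.4 µM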
eIF4E-4G inh: blocks eIF4E binding to eIF4G; inhibition, % at 21.7 µM; 0.37% of 220,000 active; TR-FRET eIF4E-eIF4GI(517-606) binding, 2 h; P63073+Q04637;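 active means inhibition above about 30%, limit read from the data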;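 further: 0% = full FRET control wells and 100% = background wells lacking eIF4GI fragment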
eIF4H FP inh: inhibitors of RNA binding by human eIF4H; 0.94% of 290,000 active; eIF4H fluorescence polarization binding assay; inhibition, % at 35 µM;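 further: calls also rest on retests at 20 µM and on dose response follow-up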
PABP1 MLLE inh: inhibitors of microRNA-mediated deadenylation, human PABP1 MLLE binding. P11940. GST-MLLE / FITC-PAM2 fluorescence polarization. inhibition, % at 20 µM. 0.36% of 360,000 active. AID 588489; in the data active means inhibition above about 35%, passing the limit was not always enough;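 further: plate controls were DMSO wells with GST-MLLE for no effect and wells lacking GST-MLLE protein for full effect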
An asterisk follows results filed as active; ? = inconclusive; nt = no result given; + = active, no number; ! = a repeat was not active; [ ] = another dose, or the depositor's remark. An excerpt weighted towards active compounds, which were near 1.6% of everything screened. Unless noted, how the calls were made is not given here.

SMILES	PABP polyA inh	PERK inh	eIF4E-4G inh	eIF4H FP inh	PABP1 MLLE inh
O=C(Nc1cccc(-c2nc3cccnc3s2)c1)C1c2ccccc2Oc2ccccc21	0	1	34*	16	-46
CCCSc1nc(C)cc(C)c1S(C)(=O)=O	78*	1	2	4.7*	-4
Cc1cccc(NC(=O)CN2C(=O)N/C(=C\c3ccc(-c4cccc(C(=O)O)c4)o3)C2=O)c1	72*	2	-5	79*	-1
N#C/C(=C/c1ccc(N2CCOCC2)c([N+](=O)[O-])c1)C(N)=O	1.5*	2	1	62*	3
COc1ccccc1CNC(=O)C(=O)NCC1CCCO1 (stereo not drawn)	109*	0	6	+	-9
CN(C)S(=O)(=O)c1ccc(N=Cc2c(C(F)(F)F)[nH][nH]c2=O)cc1	23	0	-3	-1	-2
O=C(c1ccc2c(c1)OCO2)C1CCCN(C(=O)NCc2ccccc2)C1 (stereo not drawn)	53*	1	-2	58*	-1
Cc1cc(C)n2nc(C(=O)NCc3ccccc3)cc2n1	5	0	30*	4	28
Cc1ccc(S(=O)(=O)NC(=O)C2(C)CCN2C(=O)CCc2ccc(Cl)cc2Cl)cc1 (stereo not drawn)	nt	nt	nt	nt	2
CN1c2ccccc2N(C)C1(C)c1ccccc1	12*	0	42*[fluorescence artefact?]	67*	13
CC12CCCCN1CCCc1c2[nH]c2ccccc12 (stereo not drawn)	?	0	-3	?	40*
Cc1ccc(NC(=O)COC(=O)c2ccc3c(c2)C(=O)N(CCc2ccccc2)C3=O)c(C)c1	-1	1	15	-12	-12
CSc1nc(SCC(=O)O)c2sc3nc(-c4ccccc4)c4c(c3c2n1)CCC4	62*	0	57*	71*	10
O=C(CNC(=O)c1ccc(Cl)cc1Cl)NCc1ccccn1	nt	nt	nt	nt	13
C=CCCCCCCCCc1nc(SCC(C)=O)n[nH]1	-2	2	-1	-3	-45
Cc1[nH]c(=O)[nH]c(=O)c1Sc1ccccc1[N+](=O)[O-]	-1	nt	nt	1	-1
O=C(Oc1ccc(-n2cnnn2)cc1)c1ccccc1	-11	1	2	71*	-6
O=C(O)c1ccccc1-c1ccc(C=c2sc3nc4cc(Br)cnc4n3c2=O)o1	nt	nt	nt	nt	-133
Nc1n[nH]c2cc(=O)n(-c3ccc(Cl)cc3)nc12	83*	0	-5	99*	13
O=C1NN(c2ccc(F)cc2)C(=O)/C1=C\C=C\c1ccco1	+	1	3	88*	0
O=C(N[C@@H](Cc1ccccc1)C(=O)NCCc1c[nH]c2ccccc12)c1ccco1	2	nt	nt	-1	0
Cc1ccc(OCC(=O)Nc2ccc(S(=O)(=O)N(C)C3CCN(C)CC3)cc2)c(C)c1	72*	nt	nt	-2	-107
CC1(C)Cc2c(sc3[nH]c(=S)n(Cc4ccco4)c(=O)c23)CO1	21	1	-2	31	9
O=[N+]([O-])c1ccc(C=NNC(=S)NN=Cc2ccc([N+](=O)[O-])cc2)cc1	nt	nt	nt	nt	-17
O=C(CSc1n[nH]c(-c2ccccc2)n1)NC(=O)NCc1ccco1	60	0	0	47*	-18
SMILES	PABP polyA inh	PERK inh	eIF4E-4G inh	eIF4H FP inh	PABP1 MLLE inh
CCNC(=S)N1CCC(NC(=O)C2CCCCC2)CC1	-3	0	-4	-9	-83
O=C1c2cccc3cccc(c23)C(=O)N1CCN1CCN(CC(O)COc2ccccc2)CC1 (stereo not drawn)	6	0	1	13	1
O=C(O)CSc1ncnc2sc3c(c12)CCCC3	13	0	-2	1	0
O=C(OCc1nnc(-c2ccccc2)o1)c1ccc(Cl)cc1	6	1	-2	13	5
COc1ccc(C2=CC(c3ccco3)n3ncnc3N2)cc1 (stereo not drawn)	-9	1	0	?	144
CC(=O)OCC1=C(C(=O)O)N2C(=O)C(NC(=O)c3ccc(F)cc3)C2SC1 (stereo not drawn)	-7	0	1	35	23
COc1ccc(/C(C)=N\NC(=O)CSc2nnc(C)s2)cc1	12	1	-2	-8	48*
CC1(C)C(=O)N(c2ccccc2F)C(=O)c2ccccc21	14	nt	nt	-10	4
Cc1cc(C)c2cc3c(ccn3C3OC[C@H](O)[C@H](O)[C@H]3O)cc2n1 (stereo partly drawn)	53*	1	-18	33*	49*
CCc1nnc(NC(=O)c2cc(-c3ccco3)nc3ccccc23)s1	-8	0	24	76*	-7
COc1cc(/C=C2\CCCc3c2nc2ccccc2c3C(=O)O)cc(OC)c1O	29	0	3	29	18
O=C1Nc2ccccc2S/C1=C/c1cccs1	-1	-1	74*	8	1
COc1cc(/C=C2\CCCc3c2nc2ccccc2c3C(=O)O)cc([N+](=O)[O-])c1O	49*	nt	nt	80*	20
O=C(NC1CC1)C1=C[C@@H](c2ccc(C(F)(F)F)cc2)C[C@@H](OCCCCO)O1	nt	nt	nt	nt	3
COc1ccc(-c2cncnc2-c2ccc(OC)cc2O)cc1	15	nt	nt	11	-6
CC(C)OCCCNc1ncnc2c1nc1n2CCCC1	81*	nt	nt	94*	4
CCCCCn1c(N)c(-c2nc3ccccc3o2)c2c([N+](=O)[O-])nn(C)c(=O)c21	-2	0	22	74*	1
O=C(NC(=S)N1CCCC1)c1ccccc1F	nt	nt	nt	nt	44*
Cc1nc2ccccc2c(=O)n1/N=C/c1ccccn1	3	3.0*	-4	-2	-13
O=C(NC(=S)Nc1ccccc1O)c1ccccc1Cl	-6	0	-1	1	44*
Cc1cccn2c(=O)c3cc(C#N)c(=NC(=O)c4ccncc4)n(CCCOC(C)C)c3nc12	63*	0	3	75*	7
Clc1cccc(C2Nc3cccc4cccc(c34)N2)c1Cl	70*	nt	nt	103*	10
COc1ccc(C(C)(C)C)cc1NC(=O)COC(=O)c1cnc(C)cn1	-5	2	2	-16	30
CCN(CC)S(=O)(=O)c1cccc(-c2nnc(SCC(=O)c3cc(C)n(C)c3C)o2)c1	125*	1	2	100	-132
N#C/C(=C\c1ccc(Cl)cc1)c1nc2ccccc2o1	119*	-1	0	81*	11
O=C(NNC(=O)c1ccc(-c2ccccc2)cc1)Nc1ccccc1F	-5	nt	nt	-9	-10
Nc1nc(COc2ccccc2C=O)nc(Nc2ccccc2)n1	8	-1	97*	-3	2
O=C1N(C2CCCC2)C[C@@H]2C[C@@H](c3cn[nH]c3-c3ccc(Cl)cc3)N3CCC[C@@]123	56*	-1	-1	4	-6
c1ccc(CN2CCC(=NNc3nc4ccccc4[nH]3)CC2)cc1	9	0	-8	26	-31
